According to PubChem BioAssay (Tox21):
Records with an inconclusive call do not appear. The source made the active and inactive calls. Unless noted, calls come from the whole dose curve; as a rule, active = well fitted curve in the direction sought with a large enough effect in the repeat runs; inconclusive = weak or mixed curves; inactive = no such curve, though single readings can be large; an effect the other way counts as inactive or inconclusive.

Legend:
[1] = target: Thyrotropin receptor (Homo sapiens) (UniProt P16473); experiment: qHTS assay to identify small molecule antagonists of the thyroid stimulating hormone receptor (TSHR) signaling pathway (AID 1259385; calls by dose curve; note: nearly all actives have a fitted effect of over 20% in size)
Outline: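 TSHR-HEK293 cells (800/well) plated 18 h, then compounds with Ro20-1724 and TSH at 1.5 ng/mL final, 30 min at room temperature. cAMP quantified by HTRF (cAMP-d2/anti-cAMP-cryptate, 1 h); 15 concentrations in triplicate.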

[2] = qHTS assay to identify small molecule agonists of the estrogen receptor alpha (ER-alpha) signaling pathway in the presence of an antagonist - cell viability counter screen (AID 1259386);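 note: series mostly up to about 92 µM; cells exposed to compounds for 22 h at 37 °C before the viability read; nearly all actives have a fitted effect of over 30% in size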
Outline: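 Steps: 5-day stripped-FBS culture; seed and incubate 24hr; add ICI-182,780 (10.0nM final); pin 15-point compound titration; incubate 22hr at 37C; add CellTiter-Fluor at 21hr; read fluorescence.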

[3] = target: Progesterone receptor (Homo sapiens) (UniProt P06401); experiment: qHTS assay to identify small molecule agonists of the progesterone receptor (PR) signaling pathway (AID 1346784; calls by dose curve; note: nearly all actives have a fitted effect of over 30% in size)
Outline: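 PR-UAS-bla HEK 293T cells carrying a UAS-driven beta-lactamase reporter were seeded in medium with 2% charcoal-stripped FBS, preincubated 6 hr at 37C, then exposed to compounds in DMSO for 16 hr; agonism was read by LiveBLAzer B/G FRET fluorescence.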

[4] = target: Progesterone receptor (Homo sapiens) (UniProt P06401); experiment: qHTS assay to identify small molecule antagonists of the progesterone receptor (PR) signaling pathway (AID 1346795; active = well fitted inhibition curve with a large enough effect in the signal ratio in the repeat runs, not every such curve was filed as active; the % refers to the signal ratio)
Outline: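 PR-UAS-bla HEK293T cells carrying a UAS-driven beta-lactamase reporter were plated in medium with 2% charcoal-stripped FBS and rested 6 hr at 37C. Compounds were added with 1 nM R5020 (final) for 16 hr, then FRET substrate loaded 2 hr at room temperature.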

[5] = qHTS assay to identify small molecule antagonists of the progesterone receptor (PR) signaling pathway - cell viability counter screen (AID 1346798); note: series mostly up to about 92 µM; nearly all actives have a fitted effect of over 50% in size
Outline: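 PR-UAS-bla HEK293T cells in medium with 2% charcoal-stripped FBS were treated with compounds plus R5020 for 16 hr at 37C. Cell viability was then read by CellTiter-Glo luminescence after 30 min at room temperature in the same wells.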

[6] = qHTS assay to identify small molecule antagonists of the TGF-beta/Smad signaling pathway - cell viability counter screen (AID 1346824); note: nearly all actives have a fitted effect of over 50% in size
Outline: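 SBE-bla HEK 293T cells, incubated overnight, then compound plus 0.25 ng/mL TGF-beta1 (stock added) for 5 hr at 37 C. Viability was read in the same wells by CellTiter-Glo luminescence after 30 min at room temperature.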

[7] = qHTS assay to identify small molecule agonists of the TGF-beta/Smad signaling pathway - cell viability counter screen (AID 1346829); note: top concentration of the series differs between compounds; nearly all actives have a fitted effect of over 45% in size
Outline: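 Cytotoxicity counter screen: CellTiter-Glo luminescence (30 min, room temperature) measured in the SBE-bla HEK 293T reporter wells after 5 hr compound treatment at 37 C and the 2 hr substrate step.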

[8] = qHTS assay to identify small molecule agonists of the TGF-beta/Smad signaling pathway (AID 1346859; active = well fitted activation curve with a large enough effect in the signal ratio in the repeat runs, not every such curve was filed as active; the % refers to the signal ratio; note: series mostly up to about 77 µM)
Outline: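 HEK 293T cells stably carrying a beta-lactamase reporter driven by the Smad binding element were seeded overnight, exposed to DMSO-dissolved compounds for 5 hr at 37 C, 5% CO2, then loaded with FRET substrate for 2 hr at room temperature.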

[9] = target: Thyrotropin-releasing hormone receptor (Homo sapiens) (UniProt P34981); experiment: qHTS assay to identify small molecule antagonists of the thyrotropin-releasing hormone receptor (TRHR) signaling pathway (AID 1346877; active = well fitted inhibition curve with a large enough effect in the repeat runs, not every such curve was filed as active; note: series mostly up to about 51 µM)
Outline: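 Human TRHR in HEK293 cells; inhibition of the intracellular calcium rise triggered by 1 nM TRH was followed by fluorescence over 3 min. Compounds were run at 15 concentrations, three replicates each.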

[10] = target: Thyrotropin-releasing hormone receptor (Homo sapiens) (UniProt P34981); experiment: qHTS assay to identify small molecule agonists of the thyrotropin-releasing hormone receptor (TRHR) signaling pathway (AID 1346891; calls by dose curve; note: series mostly up to about 58 µM)
Outline: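 TRHR-expressing HEK293 cells were plated 18 h at 37 °C/5% CO2, loaded with calcium dye 2 h at 37 °C, then given compound in DMSO; fluorescence was read kinetically for 3 min at 1 s intervals.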

[11] = Human pregnane X receptor (PXR) small molecule agonists, qHTS cell viability counter screen (AID 1346977); note: nearly all actives have a fitted effect of over 50% in size
Outline: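 PXR-Luc HepG2 cells in medium with 5% charcoal-stripped FBS were pre-incubated 5hr, then exposed to compounds for 24hr at 37C. Viability was read in the same wells by CellTiter-Fluor fluorescence, reagent added after 23hr with a 1hr incubation.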

[12] = Caspase-3/7 induction in HepG2 cells by small molecules, qHTS assay (AID 1346978); note: nearly all actives have a fitted effect of over 15% in size
Outline: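 Wild-type HepG2 cells, 2,000/well, settled 5 hr at 37 C and 5% CO2, then compound-treated for 17 hr; caspase-3/7 activity read by luminescent Caspase-Glo 3/7 after 30 min at room temperature.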

[13] = Caspase-3/7 induction in CHO-K1 cells by small molecules, qHTS assay (AID 1346980); note: nearly all actives have a fitted effect of over 15% in size
Outline: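 Wild-type CHO-K1 cells exposed to compounds for 17hr at 37 C, 5% CO2. Caspase-3/7 activity then measured by Caspase-Glo 3/7 luminescence after 30min at room temperature.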

[14] = Caspase-3/7 induction in HepG2 cells by small molecules, qHTS cell viability counter screen (AID 1346981); note: series mostly up to about 92 µM; nearly all actives have a fitted effect of over 30% in size
Outline: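 The parent HepG2 line is plated at 2,000 cells per well and rested 5 hr before compound pinning from DMSO stocks. Following a 16-hr treatment at 37 C, a fluorogenic live-cell substrate (CellTiter-Fluor) reports viability after 1 hr.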

[15] = target: Nuclear receptor subfamily 1 group I member 2 (Homo sapiens) (UniProt O75469); experiment: Human pregnane X receptor (PXR) small molecule agonists, qHTS assay (AID 1346982); note: nearly all actives have a fitted effect of over 35% in size; note: potency is the fitted concentration of half-maximal effect
Outline: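 After plating in 5% charcoal-stripped FBS and a 5 hr rest, PXR-Luc HepG2 cells received compounds in DMSO. Following 24 hr at 37 C, ONE-Glo was added and light output read.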

[16] = Caspase-3/7 induction in CHO-K1 cells by small molecules, qHTS cell viability counter screen (AID 1346979); note: nearly all actives have a fitted effect of over 35% in size
Outline: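 Wild-type CHO-K1 cells were seeded at 1,500 per well, rested 5hr at 37 C, then exposed to compounds in DMSO. After 16hr, CellTiter-Fluor reagent was added and fluorescence read 1hr later as the viability measure.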

[17] = target: Nuclear receptor subfamily 1 group I member 2 (Rattus norvegicus) (UniProt Q9R1A7); experiment: Rat pregnane X receptor (rPXR) activation by small molecules, qHTS assay (AID 1346983); settings: rPXR luciferase reporter cells, One-Glo luminescence, 24 h; hits give high values; note: nearly all actives have a fitted effect of over 20% in size
Outline: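 Cell-based rPXR activation assay: rPXR cells, 2,000 per well, rested 5hr at 37 C, then exposed to compounds in DMSO for 24 hr at 37 C. Luciferase activity read by One-Glo luminescence after 30 min at room temperature.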

[18] = target: Nuclear receptor subfamily 1 group I member 2 (Homo sapiens) (UniProt O75469); experiment: CYP3A4 induction through human pregnane X receptor (PXR) by small molecules, qHTS assay (AID 1346984); note: nearly all actives have a fitted effect of over 40% in size
Outline: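 Human PXR activation is tracked via CYP3A4 promoter-luciferase in DPX-2 (HepG2) cells. Compounds treat cells for 24hr at 37C, and luminescence is read after One-Glo.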

[19] = target: Nuclear receptor subfamily 1 group I member 2 (Homo sapiens) (UniProt O75469); experiment: Human pregnane X receptor (PXR) activation by small molecules, qHTS assay (AID 1346985); note: nearly all actives have a fitted effect of over 40% in size
Outline: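 DPX-2 cells (HepG2 co-transfected with a PXR response element and a CYP3A4-promoter luciferase construct) were seeded at 2,000 per well, rested 5 hr at 37C, then exposed to DMSO-dissolved compounds for 24 hr. Activation was read as luciferase luminescence.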
% is set by controls: 0 for no effect and ±100 for the full control effect.

Sequence of Thyrotropin-releasing hormone receptor (Homo sapiens) (P34981 whole entry, looked up): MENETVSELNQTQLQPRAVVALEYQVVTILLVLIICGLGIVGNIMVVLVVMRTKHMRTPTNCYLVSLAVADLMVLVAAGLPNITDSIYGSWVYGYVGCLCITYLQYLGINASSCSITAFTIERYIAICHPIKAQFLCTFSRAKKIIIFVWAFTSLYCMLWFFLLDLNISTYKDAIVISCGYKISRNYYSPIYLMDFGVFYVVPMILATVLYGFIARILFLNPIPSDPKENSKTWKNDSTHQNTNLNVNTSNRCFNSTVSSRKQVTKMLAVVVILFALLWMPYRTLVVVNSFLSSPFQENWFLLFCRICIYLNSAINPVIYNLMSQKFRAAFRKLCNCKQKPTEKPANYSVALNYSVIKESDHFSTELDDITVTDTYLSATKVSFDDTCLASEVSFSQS
Sequence of Progesterone receptor (Homo sapiens) (P06401 whole entry, looked up): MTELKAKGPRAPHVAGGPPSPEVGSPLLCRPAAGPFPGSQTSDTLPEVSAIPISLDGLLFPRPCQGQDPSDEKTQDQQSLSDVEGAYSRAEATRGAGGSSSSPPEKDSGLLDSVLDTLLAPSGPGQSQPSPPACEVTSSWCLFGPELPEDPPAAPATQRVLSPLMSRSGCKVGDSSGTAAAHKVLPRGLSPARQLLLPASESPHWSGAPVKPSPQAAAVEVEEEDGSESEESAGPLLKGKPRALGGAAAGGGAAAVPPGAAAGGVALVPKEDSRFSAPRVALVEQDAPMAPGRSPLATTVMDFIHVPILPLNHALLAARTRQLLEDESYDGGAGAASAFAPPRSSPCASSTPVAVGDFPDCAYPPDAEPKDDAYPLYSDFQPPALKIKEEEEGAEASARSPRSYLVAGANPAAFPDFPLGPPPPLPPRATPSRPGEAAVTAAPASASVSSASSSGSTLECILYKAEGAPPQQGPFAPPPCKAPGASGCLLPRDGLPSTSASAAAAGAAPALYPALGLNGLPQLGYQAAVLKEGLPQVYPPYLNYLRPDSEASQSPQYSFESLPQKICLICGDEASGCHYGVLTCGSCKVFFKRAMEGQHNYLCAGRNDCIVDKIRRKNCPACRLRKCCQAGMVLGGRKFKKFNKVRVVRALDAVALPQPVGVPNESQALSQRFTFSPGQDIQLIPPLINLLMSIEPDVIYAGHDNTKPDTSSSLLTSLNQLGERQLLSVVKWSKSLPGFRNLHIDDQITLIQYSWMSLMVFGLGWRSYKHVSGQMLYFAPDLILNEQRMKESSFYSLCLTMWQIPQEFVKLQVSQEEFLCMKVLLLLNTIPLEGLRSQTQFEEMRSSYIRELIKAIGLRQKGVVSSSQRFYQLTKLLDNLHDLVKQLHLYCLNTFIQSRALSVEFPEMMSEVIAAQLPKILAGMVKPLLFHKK
Sequence of Thyrotropin receptor (Homo sapiens) (P16473 whole entry, looked up): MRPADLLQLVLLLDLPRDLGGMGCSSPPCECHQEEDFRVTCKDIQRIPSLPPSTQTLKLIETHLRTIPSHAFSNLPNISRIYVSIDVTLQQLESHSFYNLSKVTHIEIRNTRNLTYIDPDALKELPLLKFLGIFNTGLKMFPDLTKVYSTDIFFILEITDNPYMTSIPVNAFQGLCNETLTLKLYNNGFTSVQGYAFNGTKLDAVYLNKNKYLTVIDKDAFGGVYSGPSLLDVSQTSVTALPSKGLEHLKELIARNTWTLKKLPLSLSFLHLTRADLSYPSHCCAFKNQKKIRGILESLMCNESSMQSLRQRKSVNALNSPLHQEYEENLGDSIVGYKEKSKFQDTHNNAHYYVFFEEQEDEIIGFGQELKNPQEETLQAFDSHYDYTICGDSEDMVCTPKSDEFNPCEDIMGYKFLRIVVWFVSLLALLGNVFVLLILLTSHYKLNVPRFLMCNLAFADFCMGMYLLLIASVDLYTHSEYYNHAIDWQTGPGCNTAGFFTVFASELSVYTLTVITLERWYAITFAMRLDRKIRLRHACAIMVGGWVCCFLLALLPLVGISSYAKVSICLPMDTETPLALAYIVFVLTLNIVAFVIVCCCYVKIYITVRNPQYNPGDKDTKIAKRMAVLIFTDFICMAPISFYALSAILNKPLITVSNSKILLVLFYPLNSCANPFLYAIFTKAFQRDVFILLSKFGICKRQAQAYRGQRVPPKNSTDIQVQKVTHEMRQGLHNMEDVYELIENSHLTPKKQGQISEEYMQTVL
Sequence of Nuclear receptor subfamily 1 group I member 2 (Homo sapiens) (O75469 whole entry, looked up): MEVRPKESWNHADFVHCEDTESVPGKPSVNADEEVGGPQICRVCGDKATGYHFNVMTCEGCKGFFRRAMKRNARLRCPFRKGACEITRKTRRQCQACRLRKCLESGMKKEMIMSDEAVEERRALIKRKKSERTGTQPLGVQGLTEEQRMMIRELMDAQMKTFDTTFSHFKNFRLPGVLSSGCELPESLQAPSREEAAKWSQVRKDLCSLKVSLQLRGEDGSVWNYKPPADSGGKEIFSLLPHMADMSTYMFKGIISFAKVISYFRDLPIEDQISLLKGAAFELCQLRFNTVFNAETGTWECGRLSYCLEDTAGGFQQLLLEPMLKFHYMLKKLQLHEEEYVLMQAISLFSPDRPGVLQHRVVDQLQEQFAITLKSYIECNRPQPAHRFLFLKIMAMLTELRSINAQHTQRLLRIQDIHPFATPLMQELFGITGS
Sequence of Nuclear receptor subfamily 1 group I member 2 (Rattus norvegicus) (Q9R1A7 whole entry, looked up): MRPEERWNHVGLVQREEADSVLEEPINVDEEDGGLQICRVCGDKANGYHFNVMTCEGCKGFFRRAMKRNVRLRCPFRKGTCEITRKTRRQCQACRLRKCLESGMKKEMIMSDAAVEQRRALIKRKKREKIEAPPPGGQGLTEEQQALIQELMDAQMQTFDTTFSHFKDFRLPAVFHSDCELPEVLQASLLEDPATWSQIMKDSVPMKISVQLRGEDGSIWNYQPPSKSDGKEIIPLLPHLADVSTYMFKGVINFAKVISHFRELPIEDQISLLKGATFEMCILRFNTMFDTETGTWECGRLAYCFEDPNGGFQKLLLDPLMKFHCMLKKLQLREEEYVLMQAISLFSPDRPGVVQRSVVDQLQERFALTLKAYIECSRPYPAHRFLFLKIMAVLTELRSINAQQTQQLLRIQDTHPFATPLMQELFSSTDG

COc1ccccc1OC
inactive: outcome [1] | Potency [2] | Potency [3] | Potency [4] | Potency [5] | outcome [6] | Potency [7] | outcome [8] | Potency [9] | outcome [10] | Potency [11] | outcome [12] | outcome [13] | Potency [14] | Potency [15]

COC[C@@H](NC(C)=O)C(=O)NCc1ccccc1
inactive: outcome [1] | Potency [2] | Potency [3] | Potency [4] | Potency [5] | outcome [6] | Potency [7] | outcome [8] | Potency [11] | outcome [12] | Potency [16] | outcome [13] | Potency [14] | Potency [15]

NC(=O)OCCCc1ccccc1
inactive: outcome [1] | Potency [2] | Potency [3] | Potency [4] | Potency [5] | outcome [6] | Potency [7] | outcome [8] | Potency [9] | outcome [10] | Potency [11] | outcome [12] | outcome [13] | Potency [14] | max activation [17] -3.96% | Potency [18] | Potency [19]

c1cncc([C@@H]2CCCCN2)c1
inactive: outcome [1] | Potency [2] | Potency [3] | Potency [4] | Potency [5] | outcome [6] | outcome [8] | Potency [9] | outcome [10] | Potency [11] | outcome [12] | outcome [13] | Potency [14]
active: Potency [15] 21.7 µM

NCC1(CC(=O)O)CCCCC1
inactive: outcome [1] | Potency [2] | Potency [3] | Potency [4] | Potency [5] | outcome [6] | outcome [8] | Potency [9] | outcome [10] | Potency [11] | outcome [12] | Potency [16] | outcome [13] | Potency [14] | Potency [15]

Nc1c(Cl)c(F)nc(OCC(=O)O)c1Cl
inactive: outcome [1] | Potency [2] | Potency [3] | Potency [4] | Potency [5] | outcome [6] | Potency [7] | outcome [8] | Potency [9] | outcome [10] | Potency [11] | outcome [12] | outcome [13] | Potency [14]

Cc1ccc(S(=O)(=O)N[C@@H](CCCCN)C(=O)CCl)cc1
inactive: outcome [1] | Potency [2] | Potency [3] | Potency [4] | Potency [5] | outcome [6] | Potency [7] | outcome [8] | Potency [9] | outcome [10] | Potency [11] | outcome [12] | Potency [14] | Potency [15] | max activation [17] -2.32% | Potency [18] | Potency [19]
